Data on 54 compounds can be found in the supplement of paper PMC4962491.

Where a name gives a salt, the structure may show the parent alone. ± gives the standard deviation of the averaged measurements. In all, about 1,600 compounds were measured (“mitochondrial oxygen consumption rate normalised to cell number, Z score over the library”: median about 0.065, lowest 2% from about -2.2 on). Only a selection was taken, and the lowest values are over-represented in it overall.

The subject of this assay is FaDu. Description: mitochondrial oxygen consumption rate normalised to cell number, Z score over the library; higher = higher oxygen consumption (negative = OCR reduction). The conditions noted are these: treatment time 24 h; assay medium: 5 mM galactose, 5 mM pyruvate, 4 mM glutamine; 10 µM. On the procedure: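 Primary screen: FaDu cells were incubated 24 h with Pharmakon 1600 / TDI oncology set compounds at 2 or 10 uM. Mitochondrial-specific OCR (basal minus 2 uM antimycin A) was measured on a Seahorse XF96 in assay medium with 5 mM galactose, 5 mM pyruvate and 4 mM glutamine, then corrected for Hoechst cell number and expressed as a Z score […]. Compounds that cut cell number by >66% were excluded. Two repeats.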
For `CC1(C)[C@H](C(=O)O)N2C(=O)C[C@H]2S1(=O)=O`, the “mitochondrial oxygen consumption rate normalised” value is 0.32 ± 0.83.

As for `CCCCCCc1ccc(O)cc1O`, the “mitochondrial oxygen consumption rate normalised” value turned out to be 0.48 ± 0.24. In the case of `CCCCCCc1ccc(O)cc1O.Nc1c2ccccc2nc2ccccc12`, the “mitochondrial oxygen consumption rate normalised” value was -2.93 ± 0.2.

Regarding `Nc1c2c(nc3ccccc13)CCCC2`, the “mitochondrial oxygen consumption rate normalised” value was 1.05 ± 0.93. With `O=C(O)c1cc(-c2ccccc2)nc2ccccc12`, the “mitochondrial oxygen consumption rate normalised” value came to 0.349 ± 0.05. Turning to `O=C(Nc1cc(Cl)cc(Cl)c1O)c1c(O)c(Cl)cc(Cl)c1Cl`, the “mitochondrial oxygen consumption rate normalised” value was 1.06 ± 0.89. The figure for `Oc1c(Cl)cc(Cl)cc1Sc1cc(Cl)cc(Cl)c1O` is 6.804 ± 0.06. For `Oc1c(Cl)cc(Cl)c(Cl)c1Cc1c(O)c(Cl)cc(Cl)c1Cl` the value was -6.031 ± 0.028. The figure for `O=C(NCc1ccccc1)OCCO` is 1.42 ± 0.86; for `CCCCC(CC)COc1ccc(-c2nc(-c3ccc(OC)cc3)nc(-c3ccc(OCC(CC)CCCC)cc3O)n2)c(O)c1` (centres undefined) it is 0.282 ± 0.45.

For `Cc1ccccc1OCC(O)CO` (centres undefined), the “mitochondrial oxygen consumption rate normalised” value is -0.432 ± 0.61. The figure for `O=C1C(O)=C(O)C(=O)C(O)=C1O` is 0.611 ± 0.72. The figure for `Cc1oc(=O)oc1CN1CCN(c2cc3c(cc2F)c(=O)c(C(=O)O)c2n3C(C)S2)CC1` (centres undefined) is 0.0314 ± 0.4. Regarding `NC(=O)CCCCC1CCSS1` (centres undefined), the “mitochondrial oxygen consumption rate normalised” value came out at 1.43 ± 0.3. The figure for `CCN[C@@H]1C[C@H](N)[C@@H](O[C@H]2OC(CN)=CC[C@H]2N)[C@H](O)[C@H]1O[C@H]1OC[C@](C)(O)[C@H](NC)[C@H]1O` is 1.16 ± 0.38; for `O=C1/C(=C/c2cccs2)CCC/C1=C\c1cccs1` it is 0.0645 ± 0.73; for `CC(C)n1c(/C=C/C(O)CC(O)CC(=O)O)c(-c2ccc(F)cc2)c2ccccc21` (centres undefined) it is -1.03 ± 0.072. For `CC(=O)[C@@]1(O)CC[C@H]2[C@@H]3C=C(Cl)C4=CC(=O)[C@@H]5C[C@@H]5[C@]4(C)[C@H]3CC[C@@]21C` the value was -0.129 ± 1.6. For `Cc1cc(/C=C/c2ccc3cc(N(C)C)ccc3[n+]2C)c(C)n1-c1ccccc1` the value was -5.57 ± 0.19.

On to `COc1cc2/c(=N/c3ccc(Br)cc3F)nc[nH]c2cc1OCC1CCN(C)CC1` [vandetanib], for which the “mitochondrial oxygen consumption rate normalised” value came to 0.909 ± 1.7. For `CCN(CC)C(=O)c1cccnc1` the value was -0.362 ± 0.74; for `OCc1ccccc1O[C@@H]1O[C@H](CO)[C@@H](O)[C@H](O)[C@H]1O`, 0.956 ± 0.64; for `O=C(c1ccc(OCCN2CCCCC2)cc1)c1c(-c2ccc(O)cc2)sc2cc(O)ccc12`, -0.0851 ± 0.4.

On to `O=C(c1ccc(OCCN2CCCCC2)cc1)c1c(-c2ccc(O)cc2)sc2cc(O)ccc12` [Raloxifene HCl], for which the “mitochondrial oxygen consumption rate normalised” value is -0.567 ± 1.1.

On to `COc1ccc(-n2nc(CCC(=O)N(C)O)cc2-c2ccc(Cl)cc2)cc1`, for which the “mitochondrial oxygen consumption rate normalised” value was -0.88 ± 0.44. The figure for `FC(F)(Cl)C(F)(F)Cl` is 0.262 ± 0.59; for `CC12CCC(CC1=O)C2(C)C` (centres undefined) it is 0.477 ± 0.051. Turning to `C/C(=C\c1csc(C)n1)[C@@H]1C[C@@H]2O[C@]2(C)CCC[C@H](C)[C@H](O)[C@@H](C)C(=O)C(C)(C)[C@@H](O)CC(=O)N1` [Ixabepilone], the “mitochondrial oxygen consumption rate normalised” value is -0.637 ± 0.14. The figure for `OC[C@H]1O[C@@H](O[C@@H]2[C@@H](CO)OC(O)(CO)[C@H]2O)[C@H](O)[C@@H](O)[C@H]1O` (mixture of isomers) is 1.09 ± 0.68; for `CN(C)CC(c1ccc(O)cc1)C1(O)CCCCC1` (centres undefined) it is 0.524 ± 0.65; for `S=C=Nc1ccc(N=C=S)cc1` it is 0.759 ± 0.026.

For the compound `CC(=O)O[C@H]1C(=O)[C@@]2(C)[C@H]([C@H](OC(=O)c3ccccc3)[C@]3(O)C[C@H](OC(=O)[C@H](O)[C@@H](NC(=O)c4ccccc4)c4ccccc4)C(C)=C1C3(C)C)[C@]1(OC(C)=O)CO[C@@H]1C[C@@H]2O` [Paclitaxel], the “mitochondrial oxygen consumption rate normalised” value was -0.326 ± 0.26. The figure for `CC(=O)O[C@H]1C(=O)[C@@]2(C)[C@H]([C@H](OC(=O)c3ccccc3)[C@]3(O)C[C@H](OC(=O)[C@H](O)[C@@H](NC(=O)c4ccccc4)c4ccccc4)C(C)=C1C3(C)C)[C@]1(OC(C)=O)CO[C@@H]1C[C@@H]2O` is 0.221 ± 0.61.

On to `CCCCCC(C)N` (centres undefined), for which the “mitochondrial oxygen consumption rate normalised” value is -0.846 ± 0.93. For the compound `CC#CCn1c(N2CCC[C@@H](N)C2)nc2c1c(=O)n(Cc1nc(C)c3ccccc3n1)c(=O)n2C`, the “mitochondrial oxygen consumption rate normalised” value is 0.0591 ± 0.1.

For `CCCCC(=O)O[C@H]1CC[C@H]2[C@@H]3CCc4cc(O)ccc4[C@H]3CC[C@]12C`, the “mitochondrial oxygen consumption rate normalised” value was -0.519 ± 0.44. The figure for `CCCCC(CC)CN=C(N)N=C(N)NCCCCCCNC(N)=NC(N)=NCC(CC)CCCC` (centres undefined) is -4.17 ± 0.22; for `CCCCC(CC)COC(=O)CC(C(=O)OCC(CC)CCCC)S(=O)(=O)O` (centres undefined) it is 0.149 ± 0.34. The figure for `CC(=O)Nc1ccc(OC(=O)c2ccccc2O)cc1` is -0.337 ± 0.25; for `CC(CCc1ccc(O)cc1)NCC(O)c1ccc(O)cc1` (centres undefined) it is 0.0984 ± 0.26; for `CNNCc1ccc(C(=O)NC(C)C)cc1` it is 0.342 ± 0.2. For `CNNCc1ccc(C(=O)NC(C)C)cc1` [Procarbazine HCl] the value was 0.127 ± 0.26; for `C[C@H]1C[C@H]2[C@@H]3CCC4=CC(=O)C=C[C@]4(C)[C@@]3(F)[C@@H](O)C[C@]2(C)[C@@]1(O)C(=O)COP(=O)(O)O`, -0.398 ± 0.27.

On to `CS(=O)(=O)OCCCCOS(C)(=O)=O`, for which the “mitochondrial oxygen consumption rate normalised” value was determined as 0.716 ± 1.1.

Turning to `CS(=O)(=O)OCCCCOS(C)(=O)=O` [Busulfan], the “mitochondrial oxygen consumption rate normalised” value stood at 0.391 ± 1.2.

As for `O=C(Nc1ccc([N+](=O)[O-])cc1Cl)c1cc(Cl)ccc1O`, the “mitochondrial oxygen consumption rate normalised” value is -5.97 ± 0.27. The figure for `NC(=O)c1ccc([N+](=O)[O-])cc1Cl` is 0.965 ± 0.77; for `O=C(O)COCCN1CCN([C@H](c2ccccc2)c2ccc(Cl)cc2)CC1` it is -0.965 ± 0.4; for `COc1ccc2nc3cc(Cl)ccc3c(Nc3cc(CN4CCCC4)c(O)c(CN4CCCC4)c3)c2n1` it is -0.0207 ± 0.29.

Consider `COc1cc2c(N3CCN(C(=O)Nc4ccc(OC(C)C)cc4)CC3)ncnc2cc1OCCCN1CCCCC1`, for which the “mitochondrial oxygen consumption rate normalised” value came out at 0.241 ± 0.61. For `COc1ccc(OC)c(C(O)CNC(=O)CN)c1` (centres undefined) the value was 0.934 ± 0.11; for `C[n+]1ccccc1/C=N/O`, 0.788 ± 0.1; for `Cc1ncc(C[n+]2csc(CCO)c2C)c(N)n1`, 1.53 ± 0.67. Take `CC1(O)CCC(C(C)(C)O)CC1` (centres undefined): the “mitochondrial oxygen consumption rate normalised” value was determined as 0.228 ± 0.62.
